# Screening results deposited in PubChem BioAssay by National Center for Advancing Translational Sciences (NCATS).
# LASV entry inh – Lassa virus entry inhibition; 1.2% of 300,000 active; AID 540256; Lassa virus pseudotype entry inhibition, cell reporter; Potency, µM (doses to about 37.9 µM), actives largely listed as inhibitors; calls by dose curve; tested in HEK293 cells; also: nearly all actives have a fitted effect of over 50% in size
# FMDV inh – antivirals against foot and mouth disease virus; 1.2% of 410,000 active; FMDV antiviral cell-based qHTS; Potency, µM (highest dose often 57.9 µM), most hits filed as inhibitors; calls by dose curve; tested in HEK293T cells; also: read-out not given here; nearly all actives have a fitted effect of over 45% in size
# VACV mCherry inh – inhibitors of vaccinia virus infection (mCherry reporter signal). Vaccinia virus mCherry reporter infection, fluorescence. AID 720579. Potency, µM (series often up to 36.5 µM), usual class: inhibitors. 0.63% of 310,000 active; calls by dose curve; tested in A549 cells; also: nearly all actives have a fitted effect of over 35% in size
# Vaccinia Venus – vaccinia inhibition (Venus reporter). Vaccinia virus Venus reporter expression, fluorescence. Potency, µM (highest dose often 36.5 µM), hits mostly inhibitors. 0.46% of 330,000 active. AID 720580; calls by dose curve; tested in A549 cells; also: nearly all actives have a fitted effect of over 30% in size
# HCMV antiviral – blocks human cytomegalovirus replication; HFF cells, HCMV-luciferase reporter, 72 h; hits give low values; activity change, negative = inhibition, % at 57.5 µM; 4.5% of 410,000 active; in the data active = activity change below about -60%; inconclusive = no clear call, values can overlap the other calls; inactive = above about -39%
#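 Two compound doses tested in HFFs infected with HCMV-luciferase, MOI 1 PFU/cell, 72 h at 37C. Lysate luminescence read with OneGlo; data normalized against buffer-only and 10uM Salinomycin inhibitor controls.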
# Marburg entry inh – blocks Marburg virus binding to or entry into cells; Marburg virus pseudotyped entry inhibition, cell reporter; Potency, µM (doses to about 37.8 µM), usual class: inhibitors; 1.8% of 300,000 active; AID 540276; calls by dose curve; tested in HEK293 cells
# Numbers stand for hits; 0 = inactive; ? = inconclusive; - = not tested or not shown; [ ] = another dose, or the depositor's remark. Only some compounds are listed: those with a hit (about 6.5% of all), similar ones and a draw of the others.
SMILES,LASV entry inh,FMDV inh,VACV mCherry inh,Vaccinia Venus,HCMV antiviral,Marburg entry inh
COCCNC(=O)CSc1nc2cc3c(cc2c(=O)n1CCCC(=O)NCc1ccc2c(c1)OCO2)OCO3,0,0,0,0,0,-
COC(=O)C1=C(C)NC(C)=C(C(=O)OCCN(C)Cc2ccccc2)[C@@H]1c1cccc([N+](=O)[O-])c1,-,-,-,-,-,8.2µM
CC(=O)N1Cc2cc(C(=O)NCC(F)(F)F)nc(-c3cccc(-c4cccnc4)c3)c2[C@H]1CCO,-,0,0,0,0,-
Cc1ccc(C(=O)N2CCOc3ccc(CN4CCN(Cc5ccccn5)CC4)cc3C2)cc1,-,0,0,0,-,-
CC1CCCCC1NC(=O)COC(=O)c1ccc2c(c1Cl)C(=O)c1ccccc1C2=O (centres undefined),0,0,-,-,-74,?
COc1ccccc1N1CCN(Cc2ccc(O)c3ncccc23)CC1,10µM,?,-,-,-91,?
Cc1cccc(NC(=O)CN(C)S(=O)(=O)c2ccc3c(c2)c(=O)n(C)c(=O)n3C)c1,0,0,0,0,0,0
C=CCN1CC(COc2ccc(OC)cc2)OCCS1(=O)=O (centres undefined),-,-,-,-,0,?
O=C(C[n+]1cccc(Br)c1)c1ccc(O)c(O)c1,-,-,0,0,-,-
CCN(CC)CC(=O)Nc1ccc(Oc2ccc(NC(=O)CN(CC)CC)cc2)cc1,0,0,0,0,0,4µM
COc1ccc(C(=O)N2CCN(c3ccc([N+](=O)[O-])c(NCCc4ccc(OC)c(OC)c4)c3)CC2)cc1,4.5µM,8.9µM,?,0,-99,?
CC(=O)n1cc(/C=N/NC(=O)c2sc(C)nc2C)c2ccccc21,0,0,0,?,0,0
O=C(NCC1CCS(=O)(=O)C1)Oc1ccccc1 (centres undefined),0,0,-,-,-95.4,0
CCOc1cccc(-c2nnc3n2N=C(c2cc(OC)ccc2OC)CS3)c1,0,?,0,0,0,0
Cc1nn2c(=O)cc(COC(=O)c3ccc(NC(=O)C4CCCCC4)cc3)nc2s1,0,11µM,0,?,-65,-
CCC(C)c1ccc2oc(-c3ccc(NC(=O)Cn4cnc5c(=O)n(C)c(=O)n(C)c54)cc3)nc2c1 (centres undefined),?,0,-,-,-72.7,?
O=C(Nc1ccccc1)N(Cc1c[nH]c2ccccc12)C1CCCCCC1,0,0,?,0,0,0
C/C(CC1(O)C(=O)N(C)c2ccccc21)=N\O (centres undefined),0,0,0,0,?,0
O=S(=O)(Nc1cccc2ncccc12)c1cccs1,?,20µM,13µM,?,-,?
COc1cc(NC(=O)c2ccc(C)cc2C)ccc1NC(=O)c1cc2ccccc2o1,-,0,-,-,-82,-
CN(C)c1ncc2nc(-c3cc(F)cc(F)c3)c(=O)n(C[C@H]3CCCO3)c2n1,-,0,-,-,-,-
C/C=N\NC(=O)COc1cc(C)ccc1C,0,0,0,0,-60.1,0
CCOC(=O)C(NC(=O)c1cccc(Cl)c1)(OCc1ccccc1)C(F)(F)F (centres undefined),?,0,0,0,-62,?
Cc1ccc(C(=O)NC2CCCCC2)cc1-c1ccc(C(=O)NCC2CC2)cc1,1.4µM,-,-,-,-,-
CCCCCCCCCCCCC(=O)N1CCCC[C@H]1CNC(=O)[C@@H](N)CCCCN,-,0,-,-,-,-
Cc1ccc2nc(-c3ccccc3)nn2c1,1.12µM,11.2µM,0,0,0,8.91µM
C=C(C(C)=O)C(O)c1ccc(C(F)(F)F)cc1 (centres undefined),-,-,-,-,-,0
Cc1nc(NC(=O)/C=C/c2ccccc2)n[nH]1,?,?,0,0,-96,?
COc1ccc2c(=O)c(C(=O)NCCc3ccc(OC)c(OC)c3)c[nH]c2c1,?,?,-,-,0,7.3µM
